This is an account of results in paper PMC7862700, “An all-to-all approach to the identification of sequence-specific readers for epigenetic DNA modifications on cytosine”.

Holding throughout (assay): DAPPL (digital affinity profiling via proximity ligation, sequencing); 10 mM Tris-HCl pH 7.5, 50 mM NaCl, 1 mM DTT, 4% glycerol, room temperature, 30 min; GST-TFs on glutathione beads, 16-mer random dsDNA library, 0.1% formaldehyde crosslink after washing; high values mean tight binding
In assay [1] the target is T1, FEV (Homo sapiens, UniProt Q99581 1-238).
T1 sequence: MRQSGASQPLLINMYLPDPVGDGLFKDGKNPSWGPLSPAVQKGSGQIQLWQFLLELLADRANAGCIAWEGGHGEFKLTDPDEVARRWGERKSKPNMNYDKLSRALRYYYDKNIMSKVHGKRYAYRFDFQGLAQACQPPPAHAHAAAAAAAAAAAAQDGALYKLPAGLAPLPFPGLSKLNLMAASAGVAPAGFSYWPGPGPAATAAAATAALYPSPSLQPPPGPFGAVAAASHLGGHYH
The conditions noted are these: protein: recombinant; tags: N-terminal GST; dsDNA, one strand shown. Summed up:
(§1)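 Binding signal is each hexamer's read frequency for a factor divided by its frequency in the tag-only sample. The factors were GST-fused human transcription factors from yeast, captured on glutathione beads, DNA-barcoded and pooled with that sample. Pools were incubated with 200 nmole of a random double-stranded 16-mer DNA library in Tris/NaCl/DTT/glycerol buffer at room temperature for 30 min, then washed, crosslinked with 0.1% formaldehyde, proximity-ligated with BsaI/T4 ligase (1 h, 37 °C), PCR-amplified and sequenced on an Illumina NextSeq500.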

For assay [2], the target named is ETV5 (Homo sapiens, UniProt P41161 1-510). The conditions noted are these: protein: recombinant; tags: N-terminal GST; dsDNA, one strand shown. Summed up: as §1
The target in assay [3] is HSF1 (Homo sapiens, UniProt Q00613 1-529). The settings on record: protein: recombinant; tags: N-terminal GST; chain copies: 3; dsDNA, one strand shown. In outline: as §1
Assay [4] concerns the target T2, SPIC (Homo sapiens, UniProt Q8N5J4 1-248).
T2 sequence: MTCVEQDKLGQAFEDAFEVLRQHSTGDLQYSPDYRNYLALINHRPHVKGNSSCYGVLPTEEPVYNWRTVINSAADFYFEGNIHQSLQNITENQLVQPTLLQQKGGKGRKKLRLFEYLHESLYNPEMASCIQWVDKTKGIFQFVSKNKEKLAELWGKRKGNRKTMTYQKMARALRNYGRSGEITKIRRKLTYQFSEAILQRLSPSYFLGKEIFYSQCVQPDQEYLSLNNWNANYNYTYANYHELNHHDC
The settings on record: protein: recombinant; tags: N-terminal GST; dsDNA, one strand shown. In outline:
as §1

Assay [5] concerns the target ELF4 (Homo sapiens, UniProt Q99607 1-663). The conditions noted are these: protein: recombinant; tags: N-terminal GST; dsDNA, one strand shown. Summed up:
as §1

The target of assay [6] is T3, ELK4 (Homo sapiens, UniProt P28324-2 1-405).
T3 sequence: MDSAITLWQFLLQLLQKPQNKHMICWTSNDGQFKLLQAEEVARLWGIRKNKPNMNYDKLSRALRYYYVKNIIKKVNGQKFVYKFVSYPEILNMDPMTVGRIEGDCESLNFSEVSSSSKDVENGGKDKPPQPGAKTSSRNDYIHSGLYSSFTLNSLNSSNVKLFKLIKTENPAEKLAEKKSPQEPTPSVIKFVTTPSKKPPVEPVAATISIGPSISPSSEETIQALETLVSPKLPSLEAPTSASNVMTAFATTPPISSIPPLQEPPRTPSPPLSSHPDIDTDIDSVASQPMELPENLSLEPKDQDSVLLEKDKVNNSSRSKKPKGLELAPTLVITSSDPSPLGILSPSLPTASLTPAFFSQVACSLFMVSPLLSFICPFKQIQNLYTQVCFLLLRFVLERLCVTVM
The settings on record: protein: recombinant; tags: N-terminal GST; dsDNA, one strand shown. Summed up: as §1

Assay [7] addresses T4, ETV2 (Homo sapiens, UniProt O00321 1-342).
T4 sequence: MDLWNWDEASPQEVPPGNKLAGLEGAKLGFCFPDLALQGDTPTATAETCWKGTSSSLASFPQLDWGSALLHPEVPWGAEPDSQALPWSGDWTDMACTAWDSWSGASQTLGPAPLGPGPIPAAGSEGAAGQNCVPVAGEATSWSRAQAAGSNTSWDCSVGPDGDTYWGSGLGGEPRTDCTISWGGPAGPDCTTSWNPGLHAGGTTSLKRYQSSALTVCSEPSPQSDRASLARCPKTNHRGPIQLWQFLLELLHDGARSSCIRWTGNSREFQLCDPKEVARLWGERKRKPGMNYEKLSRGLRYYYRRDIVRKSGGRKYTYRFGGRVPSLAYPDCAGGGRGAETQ
The conditions noted are these: protein: recombinant; tags: N-terminal GST; dsDNA, one strand shown. Summed up:
as §1

The target of assay [8] is T5, ELF3 (Homo sapiens, UniProt P78545 1-371).
T5 sequence: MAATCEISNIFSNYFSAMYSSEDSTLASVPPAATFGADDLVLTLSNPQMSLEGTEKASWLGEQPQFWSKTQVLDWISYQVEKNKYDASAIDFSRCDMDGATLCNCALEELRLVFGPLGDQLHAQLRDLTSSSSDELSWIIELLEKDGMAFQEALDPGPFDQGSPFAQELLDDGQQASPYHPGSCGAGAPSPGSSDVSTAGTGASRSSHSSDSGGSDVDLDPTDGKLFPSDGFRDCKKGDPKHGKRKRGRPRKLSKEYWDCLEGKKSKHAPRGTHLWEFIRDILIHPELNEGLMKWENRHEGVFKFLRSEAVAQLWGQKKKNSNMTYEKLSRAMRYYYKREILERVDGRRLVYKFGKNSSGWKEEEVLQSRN
The conditions noted are these: protein: recombinant; tags: N-terminal GST; dsDNA, one strand shown. In outline:
as §1

Assay [9] has as its target CRX (Homo sapiens, UniProt O43186 1-299). The conditions noted are these: protein: recombinant; tags: N-terminal GST; dsDNA, one strand shown. Summed up:
as §1

For assay [10], the target named is ETV1 (Homo sapiens, UniProt P50549 1-477). The settings on record: protein: recombinant; tags: N-terminal GST; dsDNA, one strand shown. Summed up:
as §1

In assay [11] the target is T6, ERF (Homo sapiens, UniProt P50548 1-548).
T6 sequence: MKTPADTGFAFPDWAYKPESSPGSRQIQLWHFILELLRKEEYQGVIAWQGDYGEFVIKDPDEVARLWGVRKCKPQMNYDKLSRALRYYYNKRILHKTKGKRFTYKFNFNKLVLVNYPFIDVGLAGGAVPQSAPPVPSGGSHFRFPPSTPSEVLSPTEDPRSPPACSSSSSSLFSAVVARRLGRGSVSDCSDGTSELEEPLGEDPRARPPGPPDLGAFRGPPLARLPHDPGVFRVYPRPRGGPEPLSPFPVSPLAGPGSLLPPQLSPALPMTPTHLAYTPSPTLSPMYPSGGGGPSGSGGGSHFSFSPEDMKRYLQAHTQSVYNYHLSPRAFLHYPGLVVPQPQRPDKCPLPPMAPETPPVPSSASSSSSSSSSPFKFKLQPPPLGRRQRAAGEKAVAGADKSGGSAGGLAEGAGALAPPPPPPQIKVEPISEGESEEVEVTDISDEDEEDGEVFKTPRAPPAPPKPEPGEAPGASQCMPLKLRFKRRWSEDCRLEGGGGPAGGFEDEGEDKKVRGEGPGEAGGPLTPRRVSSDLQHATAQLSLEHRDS
The settings on record: protein: recombinant; tags: N-terminal GST; dsDNA, one strand shown. In outline:
as §1

Assay [12] deals with T7, ETV3L (Homo sapiens, UniProt Q6ZN32 1-361).
T7 sequence: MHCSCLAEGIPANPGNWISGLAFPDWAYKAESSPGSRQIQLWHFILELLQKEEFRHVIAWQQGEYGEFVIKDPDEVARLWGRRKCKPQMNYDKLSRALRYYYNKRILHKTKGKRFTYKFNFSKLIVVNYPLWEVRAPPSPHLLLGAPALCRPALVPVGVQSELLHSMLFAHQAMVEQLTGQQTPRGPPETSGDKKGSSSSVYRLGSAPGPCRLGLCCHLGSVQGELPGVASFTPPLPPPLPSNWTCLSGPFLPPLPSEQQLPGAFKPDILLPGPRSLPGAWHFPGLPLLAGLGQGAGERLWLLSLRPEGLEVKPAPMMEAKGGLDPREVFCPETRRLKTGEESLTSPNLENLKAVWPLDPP
The settings on record: protein: recombinant; tags: N-terminal GST; dsDNA, one strand shown. In outline:
as §1

For assay [13], the target named is T8, ETS2 (Homo sapiens, UniProt P15036 1-469).
T8 sequence: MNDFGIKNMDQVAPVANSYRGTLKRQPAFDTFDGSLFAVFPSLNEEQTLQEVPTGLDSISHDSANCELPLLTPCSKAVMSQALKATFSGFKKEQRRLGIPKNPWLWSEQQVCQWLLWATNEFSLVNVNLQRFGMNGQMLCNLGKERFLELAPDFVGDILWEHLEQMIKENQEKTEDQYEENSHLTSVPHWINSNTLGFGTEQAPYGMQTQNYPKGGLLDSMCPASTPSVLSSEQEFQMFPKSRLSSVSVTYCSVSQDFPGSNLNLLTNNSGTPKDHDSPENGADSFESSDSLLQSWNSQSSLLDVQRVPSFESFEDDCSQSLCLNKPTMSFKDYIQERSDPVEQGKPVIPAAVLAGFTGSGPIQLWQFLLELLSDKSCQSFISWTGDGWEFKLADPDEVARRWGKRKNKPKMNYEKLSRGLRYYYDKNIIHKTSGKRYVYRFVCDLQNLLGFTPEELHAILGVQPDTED
The conditions noted are these: protein: recombinant; tags: N-terminal GST; dsDNA, one strand shown. Summed up:
as §1

The target of assay [14] is T9, SPDEF (Homo sapiens, UniProt O95238 1-335).
T9 sequence: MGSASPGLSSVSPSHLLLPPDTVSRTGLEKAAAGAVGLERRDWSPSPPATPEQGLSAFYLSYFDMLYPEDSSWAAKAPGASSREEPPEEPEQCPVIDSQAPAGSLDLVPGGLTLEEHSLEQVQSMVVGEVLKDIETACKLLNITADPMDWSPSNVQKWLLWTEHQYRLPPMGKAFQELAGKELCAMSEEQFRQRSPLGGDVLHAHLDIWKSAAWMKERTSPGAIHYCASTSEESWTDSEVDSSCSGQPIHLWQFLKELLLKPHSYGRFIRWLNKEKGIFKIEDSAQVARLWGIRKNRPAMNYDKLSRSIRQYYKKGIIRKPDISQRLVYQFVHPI
The settings on record: protein: recombinant; tags: N-terminal GST; dsDNA, one strand shown. Summed up: as §1

Assay [15] concerns the target T10, ETV7 (Homo sapiens, UniProt Q9Y603 1-341).
T10 sequence: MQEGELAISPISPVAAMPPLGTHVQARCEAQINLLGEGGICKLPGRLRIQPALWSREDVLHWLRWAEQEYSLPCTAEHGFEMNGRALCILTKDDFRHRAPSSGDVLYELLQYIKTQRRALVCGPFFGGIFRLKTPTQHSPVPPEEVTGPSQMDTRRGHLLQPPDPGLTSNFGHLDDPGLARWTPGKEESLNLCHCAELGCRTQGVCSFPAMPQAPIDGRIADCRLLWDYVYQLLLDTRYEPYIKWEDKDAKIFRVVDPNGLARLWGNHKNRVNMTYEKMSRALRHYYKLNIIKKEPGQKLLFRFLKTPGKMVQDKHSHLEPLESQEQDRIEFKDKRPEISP
The conditions noted are these: protein: recombinant; tags: N-terminal GST; dsDNA, one strand shown. In outline:
as §1

Assay [16] concerns the target T11, ELF5 (Homo sapiens, UniProt Q9UKW6-2 1-255).
T11 sequence: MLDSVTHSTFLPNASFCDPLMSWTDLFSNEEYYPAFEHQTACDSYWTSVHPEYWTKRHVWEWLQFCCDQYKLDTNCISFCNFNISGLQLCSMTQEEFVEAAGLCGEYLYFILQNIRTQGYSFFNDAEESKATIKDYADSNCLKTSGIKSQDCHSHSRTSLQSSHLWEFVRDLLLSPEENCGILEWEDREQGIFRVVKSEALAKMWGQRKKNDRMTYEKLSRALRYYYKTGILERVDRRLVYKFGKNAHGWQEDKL
The conditions noted are these: protein: recombinant; tags: N-terminal GST; dsDNA, one strand shown. In outline: as §1

The target of assay [17] is T12, ETV3 (Homo sapiens, UniProt P41162-2 1-143).
T12 sequence: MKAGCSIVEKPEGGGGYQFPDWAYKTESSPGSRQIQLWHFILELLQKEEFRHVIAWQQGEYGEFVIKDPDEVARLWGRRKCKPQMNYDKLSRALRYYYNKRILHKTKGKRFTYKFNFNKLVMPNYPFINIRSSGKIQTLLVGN
The conditions noted are these: protein: recombinant; tags: N-terminal GST; dsDNA, one strand shown. Summed up: as §1

The target of assay [18] is ETV6 (Homo sapiens, UniProt P41212 1-452). The settings on record: protein: recombinant; tags: N-terminal GST; dsDNA, one strand shown. In outline: as §1
Sequence of ETV6 (P41212 whole entry): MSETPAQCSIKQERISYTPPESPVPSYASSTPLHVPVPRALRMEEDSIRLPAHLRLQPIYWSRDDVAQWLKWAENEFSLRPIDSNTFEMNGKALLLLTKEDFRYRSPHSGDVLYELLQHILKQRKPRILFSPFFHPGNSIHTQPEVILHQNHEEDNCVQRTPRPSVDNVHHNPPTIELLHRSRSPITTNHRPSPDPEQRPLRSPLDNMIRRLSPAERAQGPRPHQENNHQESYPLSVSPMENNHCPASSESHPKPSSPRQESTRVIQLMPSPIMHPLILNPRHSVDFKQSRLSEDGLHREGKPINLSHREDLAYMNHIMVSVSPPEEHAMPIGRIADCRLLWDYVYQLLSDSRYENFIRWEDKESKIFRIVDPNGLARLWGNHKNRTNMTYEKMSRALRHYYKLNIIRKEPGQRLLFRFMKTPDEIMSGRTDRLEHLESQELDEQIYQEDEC

Sequence of ETV1 (P50549 whole entry): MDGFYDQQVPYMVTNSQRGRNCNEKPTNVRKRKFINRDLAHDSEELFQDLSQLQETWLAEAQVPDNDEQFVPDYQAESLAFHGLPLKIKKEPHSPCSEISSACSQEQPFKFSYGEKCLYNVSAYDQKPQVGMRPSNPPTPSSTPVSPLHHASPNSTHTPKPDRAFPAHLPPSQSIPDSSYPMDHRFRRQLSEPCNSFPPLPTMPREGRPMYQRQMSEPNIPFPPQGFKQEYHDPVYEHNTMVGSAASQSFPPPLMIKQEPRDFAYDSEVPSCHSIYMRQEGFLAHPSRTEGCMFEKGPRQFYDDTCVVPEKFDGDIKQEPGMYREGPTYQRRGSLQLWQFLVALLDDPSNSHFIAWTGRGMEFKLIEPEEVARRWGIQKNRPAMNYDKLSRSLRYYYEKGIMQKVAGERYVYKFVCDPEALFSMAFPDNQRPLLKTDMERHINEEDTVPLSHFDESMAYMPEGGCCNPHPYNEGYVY
Sequence of ETV5 (P41161 whole entry): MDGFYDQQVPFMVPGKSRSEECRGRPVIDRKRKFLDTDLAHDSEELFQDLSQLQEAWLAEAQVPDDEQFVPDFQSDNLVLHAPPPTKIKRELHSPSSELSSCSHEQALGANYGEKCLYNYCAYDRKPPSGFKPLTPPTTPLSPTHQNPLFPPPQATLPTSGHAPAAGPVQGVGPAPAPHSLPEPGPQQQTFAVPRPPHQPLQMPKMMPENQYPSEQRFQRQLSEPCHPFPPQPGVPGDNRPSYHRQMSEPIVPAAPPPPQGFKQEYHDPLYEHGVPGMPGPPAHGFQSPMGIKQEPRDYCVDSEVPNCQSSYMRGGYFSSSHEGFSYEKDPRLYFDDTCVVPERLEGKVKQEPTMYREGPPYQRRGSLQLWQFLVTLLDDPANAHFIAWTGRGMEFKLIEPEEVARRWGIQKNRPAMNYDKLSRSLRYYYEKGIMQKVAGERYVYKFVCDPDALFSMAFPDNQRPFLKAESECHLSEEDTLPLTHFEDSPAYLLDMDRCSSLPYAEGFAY
Sequence of CRX (O43186 whole entry): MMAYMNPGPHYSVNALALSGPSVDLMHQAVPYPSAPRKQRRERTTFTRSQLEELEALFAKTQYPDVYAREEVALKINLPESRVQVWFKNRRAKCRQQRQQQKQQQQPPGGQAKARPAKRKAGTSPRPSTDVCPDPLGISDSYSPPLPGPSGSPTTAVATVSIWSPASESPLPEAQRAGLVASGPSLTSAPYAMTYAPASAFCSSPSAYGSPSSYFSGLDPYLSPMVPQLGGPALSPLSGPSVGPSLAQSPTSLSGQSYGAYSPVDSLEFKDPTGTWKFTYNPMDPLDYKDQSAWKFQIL
Sequence of ELF4 (Q99607 whole entry): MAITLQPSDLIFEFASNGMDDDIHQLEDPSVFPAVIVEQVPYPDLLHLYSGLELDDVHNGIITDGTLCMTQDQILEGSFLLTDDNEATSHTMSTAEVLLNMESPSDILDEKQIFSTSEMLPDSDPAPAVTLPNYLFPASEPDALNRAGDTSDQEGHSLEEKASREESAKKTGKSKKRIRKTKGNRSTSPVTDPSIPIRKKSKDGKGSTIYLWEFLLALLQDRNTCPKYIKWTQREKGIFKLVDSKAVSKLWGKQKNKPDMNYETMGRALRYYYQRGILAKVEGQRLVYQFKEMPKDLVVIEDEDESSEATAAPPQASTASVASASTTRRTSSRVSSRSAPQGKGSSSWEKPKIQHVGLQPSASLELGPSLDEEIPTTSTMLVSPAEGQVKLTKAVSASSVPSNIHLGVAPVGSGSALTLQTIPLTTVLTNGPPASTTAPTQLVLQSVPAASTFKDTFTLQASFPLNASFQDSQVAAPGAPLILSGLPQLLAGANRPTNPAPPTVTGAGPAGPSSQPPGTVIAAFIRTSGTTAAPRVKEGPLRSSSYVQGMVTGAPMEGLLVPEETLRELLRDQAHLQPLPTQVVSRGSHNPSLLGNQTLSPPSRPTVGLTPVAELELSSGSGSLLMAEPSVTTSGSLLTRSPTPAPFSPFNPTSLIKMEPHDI
Sequence of HSF1 (Q00613 whole entry): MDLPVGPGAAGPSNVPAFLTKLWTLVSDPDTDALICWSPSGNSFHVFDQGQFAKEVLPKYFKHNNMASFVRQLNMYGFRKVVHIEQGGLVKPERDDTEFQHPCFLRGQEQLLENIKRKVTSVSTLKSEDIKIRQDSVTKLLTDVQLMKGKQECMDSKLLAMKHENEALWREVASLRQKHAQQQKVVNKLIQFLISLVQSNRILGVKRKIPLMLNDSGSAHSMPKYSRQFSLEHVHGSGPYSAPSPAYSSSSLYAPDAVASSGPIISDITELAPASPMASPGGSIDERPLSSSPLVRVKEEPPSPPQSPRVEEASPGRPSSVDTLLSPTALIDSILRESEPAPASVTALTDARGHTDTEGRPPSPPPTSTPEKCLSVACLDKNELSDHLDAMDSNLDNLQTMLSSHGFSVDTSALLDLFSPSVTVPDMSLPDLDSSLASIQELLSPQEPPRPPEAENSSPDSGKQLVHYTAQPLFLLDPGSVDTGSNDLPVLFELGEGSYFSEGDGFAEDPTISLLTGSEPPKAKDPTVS

In the case of AAAACG, the binding signal was 1.18 fold enrichment (6-mer frequency, TF over GST control) in [1]; 1.29 fold enrichment (6-mer frequency, TF over GST control) in assay [2]; 1.06 fold enrichment (6-mer frequency, TF over GST control) in [3]; 1.3 fold enrichment (6-mer frequency, TF over GST control) in [4]; 1.22 fold enrichment (6-mer frequency, TF over GST control) in assay [5]; 1.19 fold enrichment (6-mer frequency, TF over GST control) in [6]. Besides, the binding signal in [7] is 1.24 fold enrichment (6-mer frequency, TF over GST control); in assay [8] it was 1.16 fold enrichment (6-mer frequency, TF over GST control); in [9] it was 1.05 fold enrichment (6-mer frequency, TF over GST control); in assay [10], 1.21 fold enrichment (6-mer frequency, TF over GST control); in [11], 1.24 fold enrichment (6-mer frequency, TF over GST control); in assay [12], 1.19 fold enrichment (6-mer frequency, TF over GST control). Besides, the binding signal in assay [13] was 1.21 fold enrichment (6-mer frequency, TF over GST control); in assay [14], 1.2 fold enrichment (6-mer frequency, TF over GST control); in assay [15], 1.14 fold enrichment (6-mer frequency, TF over GST control); in assay [16], 1.18 fold enrichment (6-mer frequency, TF over GST control); in [17], 1.15 fold enrichment (6-mer frequency, TF over GST control); in assay [18], 1.25 fold enrichment (6-mer frequency, TF over GST control).
